Measurements reported in PubChem BioAssay (NCI).
The panel holds about 83,000 compounds, 20% with a hit somewhere; the sample as a whole holds those more often.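 Activity criterion: percent growth below 10, measured after cells in 96-well plates were exposed to a single compound concentration for 48 hours.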 Unmarked numbers belong to inactive results. Activity calls are given as the source filed them.

Legend:
Test in all cases: NCI-60 one-dose screen, 48 h (100 = growth as untreated, 0 = no growth, -100 = all killed)
Conditions in all cases: 10 µM
EKVX NSCLC = test system: EKVX NSCLC
SN12C renal = test system: SN12C renal
UO-31 renal = test system: UO-31 renal
TK-10 renal = test system: TK-10 renal
ACHN renal = test system: ACHN renal
CAKI-1 renal = test system: CAKI-1 renal
A498 renal = test system: A498 renal
CCRF-CEM leukemia = test system: CCRF-CEM leukemia
MOLT-4 leukemia = test system: MOLT-4 leukemia
SR leukemia = test system: SR leukemia

Row | Structure (SMILES) | growth (EKVX NSCLC) | growth (SN12C renal) | growth (UO-31 renal) | growth (TK-10 renal) | growth (ACHN renal) | growth (CAKI-1 renal) | growth (A498 renal) | growth (CCRF-CEM leukemia) | growth (MOLT-4 leukemia) | growth (SR leukemia)
1 | COc1cc(-c2nnc(-c3c(-c4ccc(F)cc4)nc4ccccn34)o2)cc(OC)c1OC | 97% | 68.2% | 62.9% | 89.7% | 51.8% | 91.3% | 62.7% | 89.1% | 89.6% | 25.3%
2 | CCN1CCC2(CC1)OC(c1ccccc1)C(c1ccccc1)O2 (stereo not given) | 107% | 110% | 87.2% | 103% | 109% | 111% | 98.9% | 91.7% | 96.5% | 96.9%
3 | COc1ccc2c(c1)C(=O)c1c-2c(OCCN(C)C)nc2cc(OC)c(OC)cc12 | 93.9% | 51.9% | 46.8% | 64.2% | 38.3% | 81% | 102% | 28.2% | 11.6% | 1.83% (active)
4 | COc1ccc(/C=C/C(=O)Nc2ccc(-c3nc4ccc(OC)cc4s3)cc2)cc1 | 100% | 103% | 85.2% | 109% | 114% | 104% | 97.8% | 98.3% | 81.6% | 86.7%
5 | CCc1ccc2c(c1)N(CCO)C1=C(C(=O)OC1)C2c1cc(OC)c(OC)c(OC)c1 (stereo not given) | 29.9% | 28.8% | 35.5% | 57.9% | 32.2% | 11.4% | -13.7% (active) | 10.2% | 11.4% | 12%
6 | Oc1[nH]c2cc(Cl)ccc2c1/C=c1/ccc2c(c1)N=C(c1cc(F)cc(F)c1)N=2 | 57.2% | 64% | 43.3% | 58.8% | 46.3% | 17.1% | 0.502% (active) | 9.33% (active) | 8.56% (active) | 11.4%
7 | COc1cc2nc(Nc3cccc(NC(C)=O)c3)nc(N)c2cc1OC | 133% | 95.5% | 78.4% | 150% | 102% | 127% | 95% | -71.1% (active) | -89.5% (active) | 107%
8 | COc1ccc(/C=C/C(=O)Nc2ccc(-c3nc4ccc(F)cc4s3)cc2)cc1 | 85.3% | 93.8% | 84.2% | 104% | 107% | 95.5% | 105% | 81.3% | 71.8% | 80.8%
9 | COc1cc(-c2nc(-c3nnc(-c4ccccc4Cl)o3)c3ccccn23)cc(OC)c1OC | 92.2% | 82.9% | 67.6% | 106% | 68.3% | 86.2% | 84.3% | 51.4% | 56.3% | 72.2%
10 | Nc1nccc(Nc2ccccc2)n1 | 107% | 119% | 94.7% | 122% | 100% | 118% | 97.3% | 89.8% | 96.3% | 102%
11 | O=[N+]([O-])c1cccc(N=Cc2ccc3c(c2)OCO3)c1 | 104% | 101% | 76.7% | 106% | 122% | 98.3% | 118% | 97% | 89.7% | 102%
12 | COc1ccc2c(c1)-c1c(c3cc(OC)ccc3n(CCN(C)C)c1=O)C2=O | 34.5% | 24.6% | -24.7% (active) | -2.26% (active) | 8.27% (active) | 1.94% (active) | 48.6% | 3.78% (active) | 1.5% (active) | -12.4% (active)
13 | NC1(C(=O)O)CSSC1 | 78.9% | 39.5% | 57.6% | 64.3% | 49.4% | 101% | 56.2% | 78.5% | 87.3% | 89.5%
14 | CCN(CC)CCOc1nc2ccc(OC)cc2c2c1-c1ccc(OC)cc1C2=O | 25.2% | 29.3% | -44.4% (active) | 8.74% (active) | -93% (active) | -4.67% (active) | 25.4% | 5.22% (active) | 3.68% (active) | -14.8% (active)
15 | COc1ccc(-c2nc3sccn3c2-c2nc3c([nH]2)C(=O)c2ccccc2C3=O)cc1 | 83.1% | 86% | 71.3% | 111% | 86.4% | 84.7% | 49.7% | 79.9% | 76% | 76.6%
16 | Cc1cccc2c(NCCN(C)C)c3cccc(C(=O)NCCN(C)C)c3nc12 | 19.4% | 15.9% | -67.6% (active) | -15.9% (active) | -44.6% (active) | 6.76% (active) | 33.8% | 3.77% (active) | 1.96% (active) | -14.7% (active)
17 | O=C1OCC2=C1C(c1ccc(Cl)c(Cl)c1)c1cc3c(cc1N2CCO)OCCO3 (stereo not given) | 42.3% | 41.7% | 22% | 57% | 46.2% | 34.1% | -5.46% (active) | 7.16% (active) | 19.9% | 27.9%
18 | CCCC1(CC(=O)O)OCCc2c1[nH]c1ccccc21 (stereo not given) | 120% | 98% | 86.4% | 113% | 111% | 91% | 106% | 94.1% | 87.3% | 84%
19 | O=C(Nc1ccncc1)C(=O)c1cn(S(=O)(=O)c2cccc(Cl)c2)c2ccccc12 | 52.3% | 75.5% | 57.7% | 87.6% | 82.8% | 63.8% | 69.4% | 72.4% | 53.1% | 12%
20 | COc1cc2c(cc1OC)N(CCO)C1=C(C(=O)OC1)C2c1ccc(Cl)c(Cl)c1 (stereo not given) | 87% | 108% | 82.3% | 98.7% | 107% | 107% | 89.3% | 92.6% | 73.7% | 86%
21 | COc1ccc2c(c1)/C(=C\c1c[nH]c3ccc(OC)cc13)C(=O)N2 | 47.8% | 52.8% | 46.8% | 81.7% | 39.6% | 21.3% | 34.6% | 28.6% | 11.7% | 14.7%
22 | O=C(Nc1nc2ccc(F)cc2s1)c1cc(-c2ccc(F)cc2)n2nc(-c3ccccc3)cc2n1 | 84.1% | 87.5% | 98.2% | 113% | 107% | 85.6% | 124% | 74.5% | 99.7% | 35%
23 | CCN(CC)CCC(CNc1c(C)cnc2cc(Cl)ccc12)c1ccc(Cl)cc1 (stereo not given) | 70.8% | 56.7% | 41.8% | 89.6% | 44.8% | 60.1% | 19.8% | 42% | 39.5% | -10.8% (active)
24 | Nc1ncnc2[nH]c(=O)[nH]c12 | 83.2% | 90.9% | 105% | 99.3% | 98.9% | 6.82% (active) | 128% | 125% | 138% | 26.1%
25 | CCCCCCCCCCCCCCCCN(C(C)c1ccccc1)S(=O)(=O)c1ccc(OC)c(N)c1 (stereo not given) | 114% | 118% | 89.2% | 122% | 106% | 96.5% | 123% | 97.5% | 98.8% | 94.2%
26 | O=C(CC(NC(=O)OCc1ccccc1)C(=O)OCc1ccccc1)OCc1ccccc1 (stereo not given) | 95.7% | 102% | 103% | 97.6% | 104% | 99.3% | 68.1% | 47.5% | 115% | 99.3%
27 | CCCCN(CCCC)CCCCCCCCC(O)c1cc2ccccc2c2ccccc12 (stereo not given) | 60.4% | 64.9% | 52.3% | 79% | 59.9% | 71.9% | 46% | 37.4% | 39% | 37.6%
